Assay results reported in PubChem BioAssay AID492994 (Johns Hopkins Ion Channel Center, 2010).
Results with a measured potency or affinity are listed apart. Active and inactive are the calls of the source.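 Rule for the calls: active = TRPC4 ion channel inhibited over 30% at some tested dose, with a fitted dose response curve; inactive = no inhibition or no dose response curve.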

Molecular target: Short transient receptor potential channel 4 (Mus musculus) (UniProt Q9QUQ5)
Experiment: TRPC4 inhibitor concentration-response, dose response, cell-based, HEK293 TRPC4/mu-opioid, DAMGO stimulus, Fluo-4 (AID 492994)

Sequence of Short transient receptor potential channel 4 (Mus musculus) (Q9QUQ5 whole entry, looked up): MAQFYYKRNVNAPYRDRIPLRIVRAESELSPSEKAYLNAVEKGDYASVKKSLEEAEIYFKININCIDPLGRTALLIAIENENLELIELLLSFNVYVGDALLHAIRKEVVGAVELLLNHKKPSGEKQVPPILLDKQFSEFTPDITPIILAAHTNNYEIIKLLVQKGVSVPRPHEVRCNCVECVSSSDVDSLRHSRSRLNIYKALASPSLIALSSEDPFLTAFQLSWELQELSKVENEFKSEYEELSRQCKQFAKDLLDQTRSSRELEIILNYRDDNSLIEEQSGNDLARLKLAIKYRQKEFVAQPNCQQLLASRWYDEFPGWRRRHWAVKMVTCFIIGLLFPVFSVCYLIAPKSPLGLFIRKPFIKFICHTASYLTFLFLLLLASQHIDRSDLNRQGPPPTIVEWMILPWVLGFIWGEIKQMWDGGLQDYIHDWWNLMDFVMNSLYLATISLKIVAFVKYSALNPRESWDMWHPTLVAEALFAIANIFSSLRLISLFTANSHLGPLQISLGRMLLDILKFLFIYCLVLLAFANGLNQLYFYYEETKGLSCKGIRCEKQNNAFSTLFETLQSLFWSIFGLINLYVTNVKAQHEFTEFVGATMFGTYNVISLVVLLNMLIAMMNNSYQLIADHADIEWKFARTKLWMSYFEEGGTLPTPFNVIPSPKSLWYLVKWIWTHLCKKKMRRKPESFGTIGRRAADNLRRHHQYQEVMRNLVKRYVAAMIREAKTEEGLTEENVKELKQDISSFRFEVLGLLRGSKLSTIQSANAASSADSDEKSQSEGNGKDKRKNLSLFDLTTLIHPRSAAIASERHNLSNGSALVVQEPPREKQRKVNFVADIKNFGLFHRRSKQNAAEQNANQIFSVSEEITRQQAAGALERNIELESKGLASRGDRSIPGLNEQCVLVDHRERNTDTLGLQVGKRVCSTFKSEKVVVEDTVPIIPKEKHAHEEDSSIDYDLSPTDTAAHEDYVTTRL

| Structure (SMILES) | outcome |
| --- | --- |
| Cc1cc(N2CCNCC2)nc2ccccc12 | inactive |
| Cc1cc(N2CCN(C)CC2)nc2ccccc12 | inactive |
